Results from PubChem BioAssay AID1159580 (chemical genetic matrix, 2015).
The whole screen tested about 5,500 compounds, of which about 2,000 (36%) were called active. Inconclusive results (about 18%) are left out. No stated cut-off is given here; in the data, active means normalized growth mostly below about 0.91 (no sharp cut-off); inconclusive means no clear call, values can overlap the other calls; inactive means mostly above about 0.92. Some of the results follow.

Assay: chemical genetic growth profiling, strain panel (AID 1159580);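 further: tested at 20 µM; growth read once vehicle control cultures reached saturation at 30 °C; 1 = growth at the plate median or of vehicle wells; lower values mean less growth of the strain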
Conditions: S. cerevisiae deletion strains, growth OD
[1] = locus YAL040C, strain CLN3, hits give low values
[2] = locus YCL061C, strain MRC1 (second series), hits give low values
[3] = locus YDR363W, strain ESC2, hits give low values
[4] = locus YER002W, strain NOP16, hits give low values
[5] = locus YNL175C, strain NOP13, hits give low values
[6] = locus YNL197C, strain WHI3, hits give low values
[7] = locus YNL224C, strain SQS1, hits give low values
[8] = locus YOR083W, strain WHI5 (second series), hits give low values
[9] = locus YPL241C, strain CIN2, hits give low values

Measured: normalized growth

CCCC[C@@]1(C2CCCC2)Cc2cc(OCC(=O)O)c(Cl)c(Cl)c2C1=O
inactive: locus YAL013W, strain DEP1, hits give low values 1.02 | [1] 1 | [2] 1 | [3] 0.989 | [4] 1.05 | locus YGR078C, strain PAC10, hits give low values 1.02 | locus YGR229C, strain SMI1, hits give low values 1.03 | locus YMR263W, strain SAP30, hits give low values 1 | locus YNL153C, strain GIM3, hits give low values 1.01 | [5] 0.986 | [6] 0.959 | [7] 0.989 | [8] 1 | [9] 1

C[C@@]1(C2CCCC2)Cc2cc(OCC(=O)O)c(Cl)c(Cl)c2C1=O
inactive: [1] 1 | [2] 1.01 | [3] 1.01 | [4] 1 | locus YMR307W, strain GAS1, hits give low values 1.01 | locus YNL128W, strain TEP1, hits give low values 1 | [5] 1 | [6] 1 | [7] 1 | locus YNL322C, strain KRE1, hits give low values 1 | [8] 1.01 | locus YPL055C, strain LGE1, hits give low values 1.01 | [9] 1.01
